Data published in the supplement of paper PMC10515830.
Structures can show the parent of a compound that is named as a salt.

The compounds below were run on Danio rerio larvae (5 dpf) (assay: difference in excitability vs DMSO (percentage points); higher = more excitable than DMSO). Settings: 10 µM; exposure time 6 h.
Method in brief: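 In 96-well plates, 48 wild-type zebrafish larvae aged 5 dpf per compound received 100 µL egg water with library compound at 10 µM final for 6 h. Three hours into this, a 3-h programme of moving lines and 100 ms, 400Hz tones ran at 28.5 ℃ while plates were photographed every 6 s. Z-LaP Tracker scored the behaviours, and each is given as the compound mean minus the vehicle control mean in percentage points.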

Row | Compound | difference in excitability
1 | COc1cc(Cc2cnc(N)nc2N)cc(OC)c1OC [Trimethoprim] | 2.02
2 | C=CC[N+]1([C@H]2C[C@H]3[C@@H]4CC[C@H]5C[C@H](O)[C@@H](N6CCOCC6)C[C@]5(C)[C@H]4CC[C@]3(C)[C@H]2OC(C)=O)CCCC1 [Rocuronium (bromide)] | 14.3
3 | CCOc1ccc2ccccc2c1C(=O)N[C@@H]1C(=O)N2[C@@H]1SC(C)(C)[C@@H]2C(=O)O [Nafcillin (sodium salt hydrate)] | 3.99
4 | CN1C(C(=O)Nc2ccccn2)=C(O)c2ccccc2S1(=O)=O [Piroxicam] | 12.1
5 | CC(=O)O[C@H]1C[C@@H]2CC[C@@H]3[C@H](CC[C@@]4(C)[C@H]3C[C@H]([N+]3(C)CCCCC3)[C@@H]4OC(C)=O)[C@@]2(C)C[C@@H]1N1CCCCC1 [Vecuronium (bromide)] | 11.8
6 | O=C1[C@@H]2[C@H]3CC[C@H](C3)[C@@H]2C(=O)N1C[C@@H]1CCCC[C@H]1CN1CCN(c2nsc3ccccc23)CC1 [Lurasidone] | -9.91
7 | CC(=O)CCCCn1c(=O)c2c(ncn2C)n(C)c1=O [Pentoxifylline] | 11.4
8 | CNS(=O)(=O)CCc1ccc2[nH]cc(C3CCN(C)CC3)c2c1 [Naratriptan (hydrochloride)] | 8.93
9 | C[C@]12C=CC(=O)C=C1CC[C@@H]1[C@@H]2[C@@H](O)C[C@@]2(C)[C@H]1CC[C@]2(O)C(=O)CO [Prednisolone] | 1.41
10 | CN(C)CCC(c1ccc(Cl)cc1)c1ccccn1 (configuration not stated) [Chlorpheniramine (maleate)] | 1.12
11 | COc1ccc2c(c1)c(CC(=O)O)c(C)n2C(=O)c1ccc(Cl)cc1 [Indomethacin] | -1.03
12 | COc1ccc(C(=O)CC(=O)c2ccc(C(C)(C)C)cc2)cc1 [Avobenzone] | 3.84
13 | Cc1cc(C(C)(C)C)c(O)c(C)c1CC1=NCCN1 [Oxymetazoline (hydrochloride)] | 2.23
14 | N[C@@H]1CCCCN(c2c(F)cc3c(=O)c(C(=O)O)cn(C4CC4)c3c2Cl)C1 [Besifloxacin (hydrochloride)] | 13
15 | Cc1ccccc1N1C(=O)c2cc(S(N)(=O)=O)c(Cl)cc2NC1C (configuration not stated) [Metolazone] | 5.2
16 | CNCc1ccc(-c2[nH]c3cc(F)cc4c3c2CCNC4=O)cc1 [Rucaparib] | 15.9

Row | Compound | difference in excitability
17 | Nc1nc(F)nc2c1ncn2[C@@H]1O[C@H](COP(=O)(O)O)[C@@H](O)[C@@H]1O [Fludarabine Phosphate] | 2.14
18 | C=C[C@H]1CN2CC[C@H]1C[C@H]2[C@H](O)c1ccnc2ccc(OC)cc12 [Quinine] | 11.3
19 | O=c1[nH]cc(F)c(=O)[nH]1 [5-Fluorouracil] | 4.49
20 | CCCN(CCc1cccs1)[C@H]1CCc2c(O)cccc2C1 [Rotigotine] | 20.1
21 | CN(C)C(=O)c1cc2cnc(Nc3ccc(N4CCNCC4)cn3)nc2n1C1CCCC1 | 10.3
22 | OCCN(CCO)c1nc(N2CCCCC2)c2nc(N(CCO)CCO)nc(N3CCCCC3)c2n1 [Dipyridamole] | 1.25
23 | COc1ccc(C[C@@H](C)NC[C@H](O)c2ccc(O)c(NC=O)c2)cc1 [Arformoterol (tartrate)] | 10.3
24 | O=C(O)COCCN1CCN(C(c2ccccc2)c2ccc(Cl)cc2)CC1 (configuration not stated) [Cetirizine (hydrochloride)] | -1.62
25 | CC1(C)C[C@@H]1C(=O)N/C(=C\CCCCSC[C@H](N)C(=O)O)C(=O)O [Cilastatin] | -5.97
26 | CNCCC=C1c2ccccc2CCc2ccccc21 [Nortriptyline (hydrochloride)] | 3.17
27 | CC(=O)OCC(=O)[C@@]1(OC(C)=O)[C@@H](C)C[C@H]2[C@@H]3C[C@H](F)C4=CC(=O)C=C[C@]4(C)[C@@]3(F)[C@@H](O)C[C@@]21C [Diflorasone Diacetate] | 10.5
28 | CC(=O)OCC(CCn1cnc2cnc(N)nc21)COC(C)=O [Famciclovir] | 0.306
29 | COc1cc(CNC(=O)CCCC/C=C/C(C)C)ccc1O [Capsaicin] | 12.5
30 | CN(C)C/C=C/C(=O)Nc1cc2c(Nc3ccc(F)c(Cl)c3)ncnc2cc1O[C@H]1CCOC1 [Afatinib (maleate)] | 20.1
31 | COc1ccc(CC(C)NCC(O)c2ccc(O)c(NC=O)c2)cc1 (configuration not stated) [Formoterol (hemifumarate hydrate)] | 9.74
32 | OC[C@H]1NC[C@H](O)[C@@H](O)[C@H]1O [1-Deoxygalactonojirimycin (hydrochloride)] | 1.33
